High-throughput results as filed in PubChem BioAssay.
TDP1 cell noCPT: qHTS for Inhibitors of human tyrosyl-DNA phosphodiesterase 1 (TDP1): qHTS in cells in absence of CPT | Potency, µM (highest dose often 46.2 µM), most hits filed as inhibitors | 420,000 compounds, 15% hits | DT40 Tdp1-/- hTDP1 cells, no CPT, ATP luminescence, 48 h; also: nearly all actives have a fitted effect of over 55% in size
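Cells were dispensed at 400 per well, compounds added by pin tool, plates incubated ≥48 hr at 37 °C, then CellTiter-Glo added for 30 min at room temperature before luminescence reading. Line: DT40 Tdp1-/- complemented with hTDP1; camptothecin omitted.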
HT1080NT lethal: qHTS for induction of synthetic lethality in tumor cells producing 2HG: qHTS for the HT-1080-NT fibrosarcoma cell line; HT-1080-NT fibrosarcoma viability, CellTiter-Glo ATP luminescence, 48 h; 360,000 compounds, 1.6% hits; Potency, µM (highest dose often 46.1 µM), most hits filed as cytotoxic; AID 686970, 2013;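 also: NT is the 2HG producing partner of a matched IDH1 knockdown line; nearly all actives have a fitted effect of over 55% in size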
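Viability by CellTiter-Glo luminescence after 48 h compound exposure at 37C of HT-1080-NT cells (750/well, RPMI, 5% FBS). % activity scaled between DMSO wells and medium-only wells, then curve-fitted and categorized by curve class.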
IL1B secr inh: qHTS for Inhibitors of Inflammasome Signaling: IL-1-beta AlphaLISA Primary Screen | 360,000 compounds, 4.7% hits | activity change, % at 57.5 µM | THP-1 LPS/ATP IL-1B secretion, AlphaLISA, 16 h; hits give low values; in the data active = activity change below about -50%; inconclusive = mostly about -30% to -49%
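Secreted IL-1B measured by AlphaLISA bead assay after 16 h compound exposure of THP-1 cells; compounds (final up to 57.5 uM) added 1 h before LPS (250 ng/mL) and ATP (1.25 mM) stimulation; lower signal means less secretion.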
DT40 TDP1 CPT: qHTS for Inhibitors of human tyrosyl-DNA phosphodiesterase 1 (TDP1): qHTS in cells in presence of CPT | chicken DT40 Tdp1-/-;hTDP1 cells + 20 nM CPT, ATP luminescence, 48 h | Potency, µM (top dose mostly 46.2 µM), usual class: inhibitors | 420,000 compounds, 12% hits; also: nearly all actives have a fitted effect of over 55% in size
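Chicken DT40 Tdp1-/- cells stably complemented with human TDP1 were seeded at 400 cells/well in medium containing 20 nM camptothecin, exposed to pin-transferred compounds, and grown at 37 °C for at least 48 hr. Viability was read as ATP luminescence.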
HT1080 IDH1KD tx: qHTS for induction of synthetic lethality in tumor cells producing 2HG: qHTS for the HT-1080-IDH1KD cell line; HT-1080 IDH1 knockdown viability, ATP luminescence, 48 h; Potency, µM (titrated, usually from 46.1 µM), hits mostly cytotoxic; 360,000 compounds, 2% hits
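% activity derives from luminescence (CellTiter-Glo), normalised to DMSO and no-cell wells. HT-1080-IDH1KD cells, 750/well, had 48 h compound exposure at 37 °C.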
uPA generation: qHTS for Inhibitors of Cell Surface uPA Generation | cell surface uPA generation assay, qHTS | 330,000 compounds, 0.31% hits | Potency, µM (titrated, usually from 38.3 µM), actives largely listed as inhibitors; active = well fitted inhibition curve with a large enough effect; inconclusive = small, poorly fitted or top-dose-only effect; inactive = no such curve, though single readings can be large or run the other way; tested in mouse RAW 264.7 cells; also: nearly all actives have a fitted effect of over 55% in size
Large screens that a line does not name were inactive. A selection: hits, their analogues and other compounds. The true share with any hit is near 19%. Unless noted, calls follow the shape of the dose curve; as a rule, active = well fitted curve in the direction sought with a large enough effect; inconclusive = small, poorly fitted or top-dose-only effect, or another doubt; inactive = no such curve, though single readings can be large; an effect the other way counts as inactive or inconclusive.

CCOc1ccc(S(=O)(=O)NCc2ccncc2)cc1	TDP1 cell noCPT 0.52µM, DT40 TDP1 CPT 0.46µM
Cc1ccc(NC(=O)c2cc(S(=O)(=O)N3CCC4(CC3)OCCO4)ccc2F)cc1Cl	TDP1 cell noCPT 15µM, DT40 TDP1 CPT 8.2µM (no result: HT1080NT lethal, IL1B secr inh, HT1080 IDH1KD tx, uPA generation)
Cc1c(Br)c([N+](=O)[O-])nn1CC(=O)Nc1ccccn1	none
Cc1onc(-c2ccccc2)c1C(=O)N/N=C/c1c[nH]c2ccccc12	TDP1 cell noCPT inconclusive, IL1B secr inh -72
Cc1nc2sc(C(c3ccco3)N3CCN(c4ccccc4)CC3)c(O)n2n1 (configuration not stated)	DT40 TDP1 CPT inconclusive
Cc1cccc2sc(N(CCCN3CCOCC3)C(=O)CS(=O)(=O)c3ccc(F)cc3)nc12	none
COc1ccc(/C=N/n2cnc3c([nH]c4ccccc43)c2=O)cc1CO	TDP1 cell noCPT inconclusive, DT40 TDP1 CPT inconclusive
Cc1ccc(-c2nc3cc(C)c(Br)c(C)n3c2CC(C)(C)C)cc1	TDP1 cell noCPT 16.4µM, DT40 TDP1 CPT 9.2µM (no result: uPA generation)
O=C(NCc1cccnc1)c1cc(C2CCCCN2C(=O)c2ccc3ccccc3c2)on1 (configuration not stated)	TDP1 cell noCPT inconclusive, DT40 TDP1 CPT inconclusive (no result: uPA generation)
Cc1ccc(-c2cc(-c3ccccc3Cl)c(C#N)c(N)n2)o1	TDP1 cell noCPT inconclusive, IL1B secr inh inconclusive, DT40 TDP1 CPT inconclusive
CN(C)c1ccc(NC(=O)CN2C(=O)CC(c3ccccc3)=Nc3ccccc32)cc1	none
Fc1cccc(CN2CCN(c3nc4nonc4nc3NC3CC3)CC2)c1	TDP1 cell noCPT 23µM
N=c1n(CCO)c2ccccc2n1Cc1ccc(Cl)cc1	TDP1 cell noCPT 16µM, IL1B secr inh -52, DT40 TDP1 CPT 26µM
COC(=O)Cc1c(C)nc2nc(NCc3ccc(Cl)cc3)[nH]n2c1=O	none
Cc1cc(C)c(OCC(=O)N(Cc2ccc(N(C)C)cc2)CC2CCCO2)c(C)c1 (configuration not stated)	TDP1 cell noCPT 10µM, DT40 TDP1 CPT 16µM (no result: HT1080NT lethal, IL1B secr inh, HT1080 IDH1KD tx, uPA generation)
CCOC(=O)c1[nH]c(C)c(C(=O)Nc2ccc(C)c(F)c2)c1C	TDP1 cell noCPT 18µM, HT1080NT lethal 10µM, DT40 TDP1 CPT 10µM, HT1080 IDH1KD tx 3.5µM (no result: uPA generation)
Cc1ccc2c(CC(=O)Nc3c(C(=O)c4ccc(C)c(F)c4)oc4ccccc34)coc2c1	TDP1 cell noCPT inconclusive (no result: HT1080NT lethal, IL1B secr inh, HT1080 IDH1KD tx, uPA generation)
CC1CCN(c2cc(N3CCOCC3)c(F)cc2[N+](=O)[O-])CC1	TDP1 cell noCPT inconclusive, IL1B secr inh inconclusive
Cc1ccc(-c2nc3ccc(Br)cn3c2Cc2cccc(Cl)c2)cc1	TDP1 cell noCPT 9.2µM, HT1080NT lethal inconclusive, DT40 TDP1 CPT 14.6µM, HT1080 IDH1KD tx inconclusive (no result: uPA generation)
CCOC(=O)c1c(-c2cccc([N+](=O)[O-])c2)csc1NC(=O)C1CCCCC1	TDP1 cell noCPT inconclusive, DT40 TDP1 CPT inconclusive
NCCNc1cc(N2CCCC2)ccc1[N+](=O)[O-]	TDP1 cell noCPT inconclusive, DT40 TDP1 CPT 23.1µM
O=C(O)CCc1ccc(-c2ccc(Br)cc2)o1	IL1B secr inh -65
COc1cccc(N2CCN(C(=O)CCn3nc(C)c(S(=O)(=O)N4CCCC4)c3C)CC2)c1	TDP1 cell noCPT 15µM, DT40 TDP1 CPT inconclusive (no result: HT1080NT lethal, IL1B secr inh, HT1080 IDH1KD tx, uPA generation)
Cc1ccc(-c2nnn(CC(=O)N(Cc3cccs3)C(C(=O)NC3CCCC3)c3ccncc3)n2)cc1 (configuration not stated)	HT1080NT lethal 16µM, DT40 TDP1 CPT inconclusive, HT1080 IDH1KD tx inconclusive, uPA generation inconclusive
Cc1ccc2oc(C(=O)N3CCN(CC(=O)NC(C)C)CC3)c(C)c2c1	none
COCC(=O)N(Cc1cc2ccc(C)cc2[nH]c1=O)c1ccc(C)cc1C	none
